# About 83,000 compounds went through this panel and 20% of them were active in at least one assay; those are over-represented in the sample as a whole.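 Values shown are percent growth following 48 h exposure of cells in 96-well plates to a single concentration of compound; below 10 was considered active.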 Unmarked numbers belong to inactive results. The source made the active and inactive calls.
# Columns and labels:
# Test in all cases: NCI-60 one-dose screen, 48 h (100 = growth as untreated, 0 = no growth, -100 = all killed)
# Settings in all cases: 10 µM unless noted
# [1] = tested on: HCT-15 colon
# [2] = tested on: HT29 colon
# [3] = tested on: SNB-75 CNS
# [4] = tested on: SNB-19 CNS
# [5] = tested on: U251 CNS
# [6] = tested on: PC-3 prostate
# [7] = tested on: SK-MEL-5 melanoma
# [8] = tested on: UACC-62 melanoma
# [9] = tested on: LOX IMVI melanoma
# [10] = tested on: SK-MEL-28 melanoma
SMILES,growth [1],growth [2],growth [3],growth [4],growth [5],growth [6],growth [7],growth [8],growth [9],growth [10]
S=c1nc2oc(-c3ccccc3)c(-c3ccccc3)c2c(/N=C\c2ccco2)[nH]1,85.6%,98.3%,74.2%,95.2%,91.4%,85.8%,94.6%,90.9%,92.9%,109%
COC(=O)N1CC(Oc2ccccn2)C2CC1c1ccccc1O2 (stereo not given),98.8%,103%,98.7%,94.5%,104%,94.4%,99.4%,89.5%,96.8%,94.8%
CCCn1nc(C(=O)N(C)Cc2ccccc2)c2c1CCC(N1CCc3ccccc31)C2 (stereo not given),96.3%,102%,100%,90.2%,96.9%,77.2%,99.7%,85.2%,100%,106%
COc1cc(C2C(C(=O)OCc3ccccc3)=C(C)NC(C)=C2C(=O)OCc2ccccc2)cc(OC)c1OC,23.4%,12.3%,46.2%,42.5%,31.3%,9.87% (active),8.07% (active),30.2%,29.9%,41.1%
COc1ccc(C(O)c2cc3c(N)c(C(=O)Nc4cccc(Cl)c4C)sc3nc2C)cc1 (stereo not given),10.8%,-7.84% (active),-11.4% (active),39%,11.1%,16.7%,-53.7% (active),24.6%,22%,57.7%
CN(CCCNC(=O)Cc1ccc2ccc3cccc4ccc1c2c34)CCCNc1cc(-c2ccc3ccccc3c2)nc2ccccc12,-69% (active),-80.8% (active),-94.6% (active),-82.8% (active),-49.3% (active),-87.5% (active),-93.1% (active),-51.6% (active),-54% (active),-85.7% (active)
Cc1ccnc(Nc2ccc([N+](=O)[O-])c(NCCN3CCOCC3)n2)c1,8.47% (active),10.9%,56.8%,58.3%,23.2%,12.2%,-3.36% (active),37.3%,22.8%,72%
N#C/C(=C\c1ccc([N+](=O)[O-])cc1)n1nnc2cc(F)c(F)cc21,-7.69% (active),0.57% (active),46.3%,69%,43.5%,-16% (active),81.3%,-43.7% (active),-97.6% (active),101%
COC(=O)c1c2c(c(C)[n+]([O-])c1C)C(=O)C(NCc1cccc(Cl)c1)=CC2=O,7.55% (active),5.87% (active),127%,9.37% (active),-6% (active),4.17% (active),-77.7% (active),-42.6% (active),11.7%,63%
CC1=CC(c2ccco2)=C2C(N)=NNC2N1 (stereo not given),99.7%,104%,64%,92.9%,96.8%,101%,101%,89.3%,98.3%,96.5%
Cc1c2ccncc2c(C)c2c1c1cc(CO)ccc1n2C,4.02% (active),-21.1% (active),13.3%,1.5% (active),-10.8% (active),4.52% (active),6.31% (active),-54.2% (active),-21% (active),5.47% (active)
N=C(N)c1ccc(-c2ccc(-c3cc(Cl)cc(Cl)c3)s2)nc1,-7.35% (active),13.2%,105%,64.5%,-36.1% (active),71.3%,94%,95.2%,-75.6% (active),108%
CCOC(=O)C#Cc1c(C(=O)OCC)nnn1Cc1ccc(C(F)(F)F)cc1,-16.9% (active),5.09% (active),62.3%,85.5%,93.7%,64.5%,95.2%,80%,-68.3% (active),89.7%
CS(=O)(=O)Nc1cc(-c2ccc3ncc(C#N)c(Nc4ccc(F)c(Cl)c4)c3c2)cnc1Cl,8.1% (active),1.84% (active),-6.88% (active),14.3%,-15.4% (active),8.23% (active),-90% (active),-10.7% (active),-53.7% (active),5.07% (active)
CCN(CC)CCN1C(=O)c2cccc3c(/C=C/CN4C(=O)c5cccc6cccc(c56)C4=O)ccc(c23)C1=O,95.8%,103%,91.2%,96%,105%,86.6%,94.3%,99.8%,96.6%,109%
O=S(=O)(Nc1cc(Sc2cccc3cccnc23)c(O)c2ccccc12)c1ccccc1,12.2%,-35.8% (active),65.9%,43.4%,6.77% (active),20.9%,-25.2% (active),-40.1% (active),-50.2% (active),0.27% (active)
CN(Cc1ccccc1)c1nc(Cl)c(C2CC(c3ccccc3)=NN2c2ccccc2)s1 (stereo not given),94.2%,80.8%,82.3%,100%,90.2%,83.2%,98.8%,88.8%,88.4%,98.2%
O=C(O)/C=C/C(=O)Nc1cccc(Cn2nnc3cc(Cl)c(Cl)cc32)c1,95.3%,110%,86.4%,100%,103%,102%,99.1%,97.6%,97.3%,106%
CC(C)N1C(=O)/C(=c2\sc3n(c2=O)C2C(NN=3)N(C)C(=O)N2C)c2ccccc21 (stereo not given),37.8%,31.3%,4.34% (active),61.9%,48.2%,55%,48.8%,33.4%,56.6%,64%
CN(C)CCCC1(c2ccc(F)cc2)OCc2cc(-c3cc4ccccc4s3)ccc21 (stereo not given),-49% (active),-67.1% (active),25.2%,71.2%,-83% (active),28.8%,60.9%,-62.1% (active),-93.6% (active),-87.5% (active)
CC[C@]12C=CCN3CC[C@@]4(c5ccc(OC)cc5N(C)[C@H]4[C@@](O)(C(=O)OC)[C@@H]1OC(=O)CCC[P+](c1ccccc1)(c1ccccc1)c1ccccc1)[C@@H]32,101%,2.42% (active),-4.39% (active),11%,4.03% (active),2.13% (active),-91.5% (active),-59.3% (active),8.81% (active),20.9%
CS(=O)(=O)c1nnc(-c2ccccc2)s1,71.4%,82.2%,103%,107%,106%,96.4%,99.4%,82.7%,71.2%,97.3%
O=C(CCCCCCN1CC(=O)N2[C@H](c3ccc(Cl)cc3)c3[nH]c4ccccc4c3C[C@@H]2C1=O)NO,109%,67.5%,30.2%,69.6%,53%,48.2%,43.8%,21%,27.1%,45.3%
COc1ccc2c(c1)CCc1[nH]nc(-c3cc(OC)c(OC)c(OC)c3)c1-2,10.3%,0.652% (active),36.7%,28.7%,5.42% (active),12.6%,-54.2% (active),28.8%,5.34% (active),58%
O=C(N/N=C\c1ccccc1S(=O)(=O)O)N/N=C/c1ccccc1S(=O)(=O)O,104%,105%,95.5%,99.8%,99.9%,96.3%,106%,98.1%,102%,101%
Nc1nc(N)c2c(n1)NC(c1ccc(Cl)cc1)C1CCc3ccccc3C1=N2 (stereo not given),45.9%,41.9%,62.1%,76.1%,51.1%,51.6%,7.87% (active),55.2%,56.8%,91.3%
CCOC(=O)C1=C(C)/C(=C\c2[nH]c(C)c(C(=O)OCC)c2C)N=C1C,91.4%,76.7%,89.1%,89.7%,74.1%,84.6%,97.4%,90.9%,1.05% (active),88.3%

# From PubChem BioAssay (NCI)
